# PAFAH1B3 FP inh: PAFAH1B3 (human) inhibition. inhibition, % at 3.39 µM. recombinant PAFAH1B3, FP-rhodamine probe, fluorescence polarization. actives 0.28% (n = 340,000). AID 492972;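 active = inhibition above the screen-wide average of all tested compounds plus 3 SD, cut at about 25% in these data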;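 note: 0% = enzyme with DMSO only and 100% = wells lacking PAFAH1B3 protein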
# TCR CD3 inh: blocks the human TCR-CD3 interaction; TAMRA-labeled TCR probe fluorescence, biochemical; inhibition, % at 9.4 µM; actives 0.37% (n = 360,000); AID 651800; in the data active = inhibition above about 19%;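 note: recombinant mutant TCR 2C K166C tagged with TAMRA read by polarization; 0% = receptor in buffer alone and 100% = receptor with positive control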
# PAFAH1B2 inh: blocks human PAF acetylhydrolase 1b catalytic subunit 2; P68402; recombinant PAFAH1B2, FP-rhodamine activity probe, fluorescence polarization; inhibition, % at 3.39 µM; actives 1.2% (n = 340,000); AID 492953;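 active = inhibition above the mean of all tested compounds plus 3 SD, cut at about 24% in these data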;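 note: 0% = enzyme with DMSO and 100% = wells lacking PAFAH1B2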
# pPAFAH inh: pPAFAH (human) enzyme inhibition | actives 1.5% (n = 330,000) | AID 463082 | recombinant pPAFAH, FP-rhodamine probe fluorescence polarization | inhibition, % at 3.39 µM;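 active = inhibition above the mean inhibition across the screen plus 3 SD, cut at about 25% in these data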;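 note: inhibitors block binding of the rhodamine activity-based probe so polarization drops; 0% = enzyme with DMSO and 100% = wells lacking pPAFAH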
# Target sequence (Q13093 whole entry, looked up): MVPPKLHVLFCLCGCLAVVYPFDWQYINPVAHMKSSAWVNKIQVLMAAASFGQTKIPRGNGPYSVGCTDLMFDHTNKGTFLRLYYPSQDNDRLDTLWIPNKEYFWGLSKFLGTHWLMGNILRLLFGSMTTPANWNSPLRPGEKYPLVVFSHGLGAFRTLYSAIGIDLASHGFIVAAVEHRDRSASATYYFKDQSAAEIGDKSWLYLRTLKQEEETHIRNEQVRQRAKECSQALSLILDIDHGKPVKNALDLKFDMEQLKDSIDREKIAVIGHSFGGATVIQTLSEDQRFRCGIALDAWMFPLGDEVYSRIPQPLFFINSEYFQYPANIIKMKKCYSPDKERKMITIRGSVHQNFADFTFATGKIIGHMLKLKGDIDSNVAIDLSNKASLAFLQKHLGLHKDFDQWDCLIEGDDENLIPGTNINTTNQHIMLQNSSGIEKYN
# PAFAH2 inh: PAFAH2 (human) inhibition. recombinant PAFAH2, FP-rhodamine activity probe, fluorescence polarization. inhibition, % at 3.39 µM. actives 0.99% (n = 340,000);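 active = inhibition above the mean over all tested compounds plus 3 SD, cut at about 30% in these data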;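 note: inhibitors block probe labeling of enzyme so polarization drops; 0% = enzyme with DMSO and 100% = wells lacking PAFAH2 protein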
# Active calls of the source: *; / = not tested or not shown. Shown are actives, neighbours in structure and some others; about 2.7% of the full set was active somewhere.
SMILES,PAFAH1B3 FP inh,TCR CD3 inh,PAFAH1B2 inh,pPAFAH inh,PAFAH2 inh
COc1ccc(C2CC(=O)C(c3cccc(Cl)c3)=CN2Cc2ccccc2)cc1 (stereo not given),/,4,/,/,/
COc1ccc(NS(=O)(=O)c2ccc(C)c(C(=O)N(C)Cc3ccc(C)cc3)c2)cc1,9,5,-1,28*,7
CC(C)(C)NC(=S)N/N=C/c1cc(Br)c(O)c(Br)c1,8,-6,17,34*,6
CN1CCN(C(=O)c2ccc(CS(=O)Cc3ccc(Cl)cc3)o2)CC1 (stereo not given),1,1,-1,5,0
O=C(Nc1ccc(-c2cnco2)cc1)c1ccccc1,4,5,4,2,2
O=C(Nc1ccc(Cl)cc1F)c1cccc2ccccc12,7,5,4,11,3
NC(=O)c1ncn([C@@H]2O[C@H](C(=O)N3CCCN(Cc4ccccc4F)CC3)[C@@H](O)[C@H]2O)n1,/,6,/,/,/
CCN(CC)c1ccc(/C=C2\CCC(/C=N/NC(=O)c3ccc(=O)n(C)c3)=C2N2CCOCC2)cc1,5,-7,3,29*,-1
Cc1cccc(C(=O)O/N=C2\CCCc3ccccc32)c1,3,-5,5,18,16
N#C/C(=C\c1cccnc1)C(=O)Nc1ccccc1[N+](=O)[O-],11,-1,13,26*,-3
CSc1nc2ccc(NS(=O)(=O)c3ccc(CNC(C)=O)cc3)cc2s1,0,-2,-3,32*,-2
CCCCN(Cc1nc2ccccc2c(=O)[nH]1)C(=O)COc1ccc(F)cc1Cl,2,2,5,7,2
COc1ccc2oc(C(=O)Nc3ccc(N4CCOCC4)cc3)c(C)c2c1,4,5,3,52*,13
Clc1ccccc1OCCn1cnc2ccccc21,-2,1,-2,1,3
O=C(N/N=C/C=C/c1ccco1)/C(=C/c1ccccc1)NC(=O)c1ccccc1,11,0,3,31*,16
Cc1ccc(N2NC(=O)/C(=C/c3ccc(-c4ccc(Cl)c(C(=O)O)c4)o3)C2=O)cc1,5,0,0,15,24
CCOc1cc(CNc2ccc(N(C)C)cc2)cc(Br)c1OCC(=O)NC(C)(C)C,7,-5,5,34*,10
CCC(C)N1C(=O)/C(=C/c2c(NCCCOC(C)C)nc3c(C)cccn3c2=O)SC1=S (stereo not given),38*,-10,34*,0,52*
CC(=O)NCCNc1nc2cc(-c3ccc(C(=O)N4CCN(C)CC4)cc3)sc2c(=O)n1C,/,-5,/,/,/
CC1CCN(S(=O)(=O)c2ccc(Br)s2)CC1,-1,4,29*,-1,-7
COc1ccc(NS(=O)(=O)c2ccc(C(=O)NCC3(N4CCOCC4)CCCCC3)cc2)cc1,2,-1,9,31*,4
Fc1ccc(-n2cc(-c3ccccc3)c3c(=S)nc[nH]c32)cc1,2,2,1,30*,0
Cc1csc(-c2nc3ccccc3n2C(C(=O)NC(C)(C)C)c2cc3ccccc3o2)c1 (stereo not given),/,7,/,/,/
CC(=O)NS(=O)(=O)c1ccc(NC(=O)c2cccc3ccccc23)cc1,-1,1,3,0,3
O=C(NNC(=O)c1ccccc1O)c1ccco1,6,6,5,-1,16
SMILES,PAFAH1B3 FP inh,TCR CD3 inh,PAFAH1B2 inh,pPAFAH inh,PAFAH2 inh
O=S1(=O)CCOC[C@H](c2ccccc2)N1Cc1ccccc1F,3,-7,29*,3,-5
O=C(COC(=O)/C=C/c1ccco1)Nc1ncc(C(F)(F)F)cc1Cl,1,12,0,17,8
NC(=O)CSc1ccc(F)cc1,7,1,1,-1,-4
C/C(CC(C)(C)C1CCCCC1)=N\NC(N)=S,2,2,41*,6,2
COc1ccc(CCn2c(O)c(C=Nc3cccc(F)c3)c(=O)[nH]c2=O)cc1OC,/,-10,/,1,/
Cc1cccc(Oc2nc(CN3CCOCC3)nc3sc4c(c23)CCCC4)c1,2,1,3,31*,-2
OCCN1CCN(c2ncnc3c2c(-c2ccccc2)cn3-c2ccc(F)cc2)CC1,4,2,-1,25*,-5
CCC(C)CCCCCCCCCCC(=O)O (stereo not given),14,6,48*,7,9
CCCCCn1c(=O)[nH]c2cc(C(=O)NCCN3CCCCC3C)ccc2c1=O (stereo not given),2,/,-6,4,-17
C[C@H](NC(=O)Cc1ccccc1)C(=O)N1CCC2(CC1)NCCc1[nH]cnc12,4,2,2,1,4
CN(C)S(=O)(=O)c1ccc(NC(=O)CSc2nc3ccccc3n2-c2ccccc2)cc1,-19,-1,-14,12,-27
CN(Cc1ccc(F)cc1)C(=O)c1cccc(S(=O)(=O)NCc2ccccc2)c1,5,1,25*,7,-4
CC(=O)Nc1ccc2nc3c(=O)n(C)c(=O)n(C)c3nc2c1,16,13,8,30*,5
Cc1ccc(S(=O)(=O)N2CCN(C(=O)CSc3ccc(F)cc3)CC2)cc1,15,0,26*,2,2
CCOC(=O)C1(C)CCCCN1C(=O)c1cccnc1 (stereo not given),/,2,/,/,/
COC(=O)[C@]12C[C@H](CC(=O)NCC3CCCCC3)C(=O)N(Cc3ccc4c(c3)OCO4)C1=C[C@H](COCc1ccccc1)O[C@@H]2C,/,4,/,/,/
COc1ccc(-c2cc(C3CC3)nc3sc(C#N)c(N)c23)cc1,4,0,0,31*,-5
CCCCCCCCN1C(=O)[C@@H](CC(=O)N2CCSCC2)C[C@@]2(C(=O)OC)C1=C[C@H](C1CCCC1)O[C@@H]2C,/,12,/,/,/
Cc1c(C(=O)N2CCOCC2)cc(C(C)(C)C)n1-c1ccccc1,7,-1,51*,-3,6
CN(C)c1ccc(/C=N/NC(=O)c2cccc(C(=O)N/N=C/c3ccc(N(C)C)cc3)n2)cc1,1,2,0,3,-2
COc1cccc(/C=N/Nc2ccc([N+](=O)[O-])cc2)c1O,8,14,-4,6,0
Nc1cc(C(=O)OCC(=O)NCC2CCCO2)ccc1Cl (stereo not given),-3,-11,-3,2,19
O=S(=O)(c1ccc2ccccc2c1)N1CCOCC1,4,7,4,2,0
O=C(Cc1ccccc1)N/N=C/c1ccc2cccc(O)c2n1,13,-1,-5,6,0
CCOc1ccc(-n2cc(-c3ccccc3)c3c(SC(C)C(=O)OC)ncnc32)cc1 (stereo not given),-1,0,-1,30*,-3
O=c1cc(-c2ccccc2)nc(SCc2ccc(Cl)cc2)[nH]1,5,-3,24*,2,5
Cc1ccc(-c2cc3c(nn2)-c2ccccc2C3=O)cc1,4,11,2,7,6
O=C1NC[C@@H](CCCCN2CCN(CCC3CCCCC3)C(=O)C2=O)N(CC2CCCCC2)C1=O,/,-1,/,/,/

# Screening results deposited in PubChem by The Scripps Research Institute Molecular Screening Center.
